Measured values: a collection of fitness landscapes (doi:10.1016/j.celrep.2020.107928)
In all, about 81,000 sequences were measured (“one-hybrid fitness for binding parS DNA”: median about -0.17, highest 2% from about 0.51 on). The list comes from a sample in which the highest values are over-represented; it also holds similar and randomly drawn sequences.

B1: Caulobacter ParB omega fusion; a variant is named by its letters at X, in order, B8GW30 (parent)
chain: MESVVVGEPGMSEGRRGLGRGLSALLGEVDAAPAQAPGEQLGGSREAPIEILQRNPDQPRRTFREEDLEDLSNSIREKGVLQPILVRPSPDTAGEYQIVAGERAWRAAQRAGLKTVPIMVRELDDLAVLEIGIIENVQRADLNVLEEALSYKVLMEKFERTQENIAQTIGKSXSHVANXMRLLXLPDEVQSYLVSGELTAXHARAIAAAADPVALAKQIIEGGLSVRETEALARKAPNLSAGKSKGGRPPRVKDTDTQALESDLSSVLGLDVSIDHRGSTGTLTITYATLEQLDDLCNRLTRGI

Variants of: B1
Test: one-hybrid fitness for binding parS DNA (scaled: cognate 1, non-cognate 0); higher = stronger binding
Conditions: with parS DNA site
Outline: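 Fitness here means the log change in variant-to-wild-type read ratio between plasmids sequenced before and after selection. That scale was set so cognate equals 1 and non-cognate equals 0. The selection was a bacterial one-hybrid screen of Caulobacter ParB libraries, four specificity codons randomised, in E. coli USO carrying a HIS3 reporter with the site 19 bp from the promoter, grown 48 hours at 37°C on M9-minus-histidine with 0.1 mM IPTG and 5 mM 3-AT.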

one-hybrid fitness for binding parS DNA, 0.893:
RNRC

one-hybrid fitness for binding parS DNA, 0.896:
RGKG

one-hybrid fitness for binding parS DNA, 0.202:
RVTF

one-hybrid fitness for binding parS DNA, 0.727:
RGQG

one-hybrid fitness for binding parS DNA, 0.798:
RNHC

one-hybrid fitness for binding parS DNA, 0.799:
RLKT

one-hybrid fitness for binding parS DNA, 0.481:
RFWA

one-hybrid fitness for binding parS DNA, 0.626:
RTWA

one-hybrid fitness for binding parS DNA, 0.995:
RSQG

one-hybrid fitness for binding parS DNA, 0.502:
RGVG

one-hybrid fitness for binding parS DNA, 0.229:
RHLH

one-hybrid fitness for binding parS DNA, 0.498:
RNET

one-hybrid fitness for binding parS DNA, 0.282:
RGWA

one-hybrid fitness for binding parS DNA, 0.47:
RGIG

one-hybrid fitness for binding parS DNA, 0.569:
RNWC

one-hybrid fitness for binding parS DNA, 0.576:
RGYG

one-hybrid fitness for binding parS DNA, 0.361:
RNHY

one-hybrid fitness for binding parS DNA, 0.562:
RNDT

one-hybrid fitness for binding parS DNA, 0.65:
RGHG

one-hybrid fitness for binding parS DNA, 0.298:
RGPG

one-hybrid fitness for binding parS DNA, 0.848:
RNSC

one-hybrid fitness for binding parS DNA, 0.541:
RSPS

one-hybrid fitness for binding parS DNA, 0.813:
RHIS

one-hybrid fitness for binding parS DNA, 0.972:
RVTS

one-hybrid fitness for binding parS DNA, 1:
RTQG

one-hybrid fitness for binding parS DNA, 0.982:
RVTC

one-hybrid fitness for binding parS DNA, 0.874:
RGRG

one-hybrid fitness for binding parS DNA, 0.598:
RAWA

one-hybrid fitness for binding parS DNA, 0.504:
RGFG

one-hybrid fitness for binding parS DNA, 0.462:
RFQY

one-hybrid fitness for binding parS DNA, 0.869:
RSAT

one-hybrid fitness for binding parS DNA, 0.486:
RHWA

one-hybrid fitness for binding parS DNA, 0.299:
RVTM

one-hybrid fitness for binding parS DNA, 0.284:
RNQN

one-hybrid fitness for binding parS DNA, 0.68:
RCWA

one-hybrid fitness for binding parS DNA, 0.296:
RSQH

one-hybrid fitness for binding parS DNA, 0.235:
RNYN
RNCY

one-hybrid fitness for binding parS DNA, 0.559:
RYDA

one-hybrid fitness for binding parS DNA, 0.85:
RFLC

one-hybrid fitness for binding parS DNA, 0.697:
RFWC

one-hybrid fitness for binding parS DNA, 0.914:
RHHS

one-hybrid fitness for binding parS DNA, 0.51:
RGWG

one-hybrid fitness for binding parS DNA, 0.719:
RNYC

one-hybrid fitness for binding parS DNA, 0.305:
RHWN

one-hybrid fitness for binding parS DNA, 1.01:
RLQG
RMQG
RCIS
RSYS

one-hybrid fitness for binding parS DNA, 0.58:
RKWA
RYNA

one-hybrid fitness for binding parS DNA, 0.86:
RTNT

one-hybrid fitness for binding parS DNA, 0.391:
RHHN

one-hybrid fitness for binding parS DNA, 0.459:
RVTY

one-hybrid fitness for binding parS DNA, 0.785:
RNNT

one-hybrid fitness for binding parS DNA, 0.969:
RFRC

one-hybrid fitness for binding parS DNA, 0.949:
RVTT

one-hybrid fitness for binding parS DNA, 0.661:
RGAG

one-hybrid fitness for binding parS DNA, 0.999:
RIQG

one-hybrid fitness for binding parS DNA, 0.801:
RGNG

one-hybrid fitness for binding parS DNA, 0.22:
RVTH

one-hybrid fitness for binding parS DNA, 0.887:
RSIS

one-hybrid fitness for binding parS DNA, 1.02:
RCQG

one-hybrid fitness for binding parS DNA, 0.434:
RNNY

one-hybrid fitness for binding parS DNA, 0.976:
RHYS

one-hybrid fitness for binding parS DNA, 0.358:
RNPC

one-hybrid fitness for binding parS DNA, 0.925:
RHWS
RFQC

one-hybrid fitness for binding parS DNA, ≤ 0.2:
TVTV
RTNE
NTDT
RTNR
RTDR
MPRE
IDTG
PPTT
RHPH
PTAI
RPWA
NAWA
DLWA
PWGP
CSAK
HTAP
VEFT
QGNA
YNSE
QDDR
TNQC
APGM
QNSI
NRWA
WTTC
NRTE
GCLA
YTTD
EGCL
FWSR
PAVQ
QHPF
LPIQ
RGSP
RGQP
RGKP
RGLH
RGLP
RGQH
RGSH
PKPQ
PRNG
HPRY
RGAN
RGNH
RGCP
RGCM
PPPF
VAEC
FHHI
RGAI
LDML
CFTC
MHTL
NSGN
MIEG
RGWY
RGGH
RGGD
RGWR
RGRH
RGHN
RGHP
KLKH
KDID
PVSF
QEKR
MRPT
NPTS
FQVG
NYES
DYNA
EYNA
FRQS
WVAL
HINS
FSFV
GGMR
RHID
RHIP
RHHD
RHRD
TIDD
PRIM
TPSD
ANRF
TMCR
DPAI
RHWP
RHLD
TAQE
RTCV
LSSK
YMSG
SLTS
RPQG
RSQP
RLQD
RMQQ
RDQG
FGAV
AVLG
GATL
VSCH
FRAR
KNVC
PTQM
HSEM
RIQR
RTQR
NFQG
DFQG
NSFG
LQRT
MPTI
ANTA
ARCH
HTWT
RSAR
RDAT
REAT
RPAT
LAGT
HRLD
HMAN
WKAR
SDCR
RVTD
RVTK
RVTP
QREG
GTSR
ARHM
EPPR
HSQW
LRNA
RARE
HIDW
TFRF
GVCA
RSPN
RSYH
RSID
RPIS
RSPP
RSIP
RSYP
TPAQ
CKSG
LRFF
RPPS
RCPH
WVLG
AQAH
QPQI
RNLR
RNYD
RNLK
RNRD
RNRH
RNIP
VAHC
TAIS
PGSI
MKSG
AHRN
SQMR
IRKE
RNHQ
RNGF
RNCR
RNGK
RNSF
RNSR
QDYV
VSHT
KTMS
EVAF
RNWR
DNWC
RNQD
TLDS
ARHI
RLKK
RLVD
RLKR
RLVP
PSIF
TTMY
IRGH
RNDF
RNNE
PRSW
AEDR
SKLC
DKAA
NKAA
HLVN
EADC
RFWF
DFLC
RFRP
DFRC
RFWR
DFQC
NFLC

one-hybrid fitness for binding parS DNA, 0.213:
RTQF

one-hybrid fitness for binding parS DNA, 0.475:
RHPS

one-hybrid fitness for binding parS DNA, 0.496:
RGDG

one-hybrid fitness for binding parS DNA, 0.769:
RNGC

one-hybrid fitness for binding parS DNA, 0.62:
RKAA

one-hybrid fitness for binding parS DNA, 0.254:
RWWA

one-hybrid fitness for binding parS DNA, 0.546:
RSWA

one-hybrid fitness for binding parS DNA, 0.704:
RNCC

one-hybrid fitness for binding parS DNA, 0.432:
RVTN

one-hybrid fitness for binding parS DNA, 0.648:
RLWA

one-hybrid fitness for binding parS DNA, 0.374:
RHRN

one-hybrid fitness for binding parS DNA, 0.978:
RHLS

one-hybrid fitness for binding parS DNA, 0.223:
RHYH
RMQR

one-hybrid fitness for binding parS DNA, 0.736:
RNLC

one-hybrid fitness for binding parS DNA, 0.341:
RGRN

one-hybrid fitness for binding parS DNA, 0.771:
RGSG

one-hybrid fitness for binding parS DNA, 0.992:
RVTG

one-hybrid fitness for binding parS DNA, 0.834:
RRWA

one-hybrid fitness for binding parS DNA, 0.558:
RGCG

one-hybrid fitness for binding parS DNA, 0.523:
RNIC

one-hybrid fitness for binding parS DNA, 0.802:
RTDT

one-hybrid fitness for binding parS DNA, 0.88:
RCPS

one-hybrid fitness for binding parS DNA, 0.549:
RKFA

one-hybrid fitness for binding parS DNA, 0.844:
RLVT

one-hybrid fitness for binding parS DNA, 0.823:
RHRS

one-hybrid fitness for binding parS DNA, 0.272:
RIQF

one-hybrid fitness for binding parS DNA, 0.634:
RMWA

one-hybrid fitness for binding parS DNA, 0.82:
RNQC

one-hybrid fitness for binding parS DNA, 0.228:
RCIP

one-hybrid fitness for binding parS DNA, 0.471:
RLQN

one-hybrid fitness for binding parS DNA, 0.597:
RGLG

one-hybrid fitness for binding parS DNA, 0.965:
RFQG

one-hybrid fitness for binding parS DNA, 0.64:
RGGG

one-hybrid fitness for binding parS DNA, 0.921:
RCAT
